SMILES strings stand for the structures. The campaign covered roughly 320,000 compounds. About 1,300 (0.41%) were called active. Not shown: some 3% with an inconclusive outcome. The rule behind the calls is not given here. A selection follows. Results with a measured potency or affinity are listed apart.

The nature of this assay: growth inhibition of non-replicating M. tuberculosis (AID 488890).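 Note: plate controls were DMSO cells for no effect and high antibiotic wells for full effect.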 The note with it: Mycobacterium tuberculosis non-replicating, at 25 µM, stronger effect = higher value.
One may read the inhibition as the change of the read-out against control, counted positive when it falls. Turning to `COc1ccc(-n2nc(C(=O)NCC(=O)N3CCN(c4ccc(F)cc4)CC3)c3ccccc3c2=O)c(OC)c1`, the inhibition was 3.71%.
The same measure for `N#Cc1ccc(C(=O)CN2CCN(c3ccccc3)CC2)cc1`: 3.58%; for `COc1ccc(N2CCN(C(=O)C3CCN(C(=O)c4ccc([N+](=O)[O-])cc4)CC3)CC2)cc1`: 21.3%; for `CS(=O)(=O)N(CC(=O)N1CCN(c2ccc(F)cc2)CC1)c1cccc(Cl)c1`: -4.05%.
For `O=C(NCc1cccnc1)c1ccc(S(=O)(=O)N2CCCCCC2)cc1`, the inhibition is 5.4%.
In the case of `Cc1ccc(NC(=O)COc2ccccc2C(=O)Nc2ccccc2)cc1Cl` it was -4.97%; in that of `COc1cc(NC(=O)COc2ccc(-n3ccnc3)cc2)cc(OC)c1`, 57.6%; in that of `O=C(COc1ccc(-n2ccnc2)cc1)Nc1cccc(F)c1`, 62.5%.
As to `CCOCC(=O)Nc1ccc(Br)c(C)c1`, the inhibition was 78.4%.
For `COCC(=O)Nc1ccc(C)c(Cl)c1`, the inhibition came out at 57.3%.
The same measure for `Cc1ccc(NC(=O)CCC(=O)NNC(=O)COc2ccccc2)cc1C`: -33.1%; for `Cc1ccc(NC(=O)COc2ccccc2C=O)cc1Cl`: 11.5%; for `CC(C)c1ccc(NC(=O)COc2ccccc2)cc1`: 75.1%.
The same measure for `CC(C)n1ncc(C(N)=O)c1N`: -11%; for `O=C(CO/N=C/c1c(Cl)cccc1Cl)NNC(=O)c1ccc(Cl)cc1`: -1.83%.
The same measure for `CCn1ccnc1CN(C)C(=O)CCc1nnc(CCC2CCCCC2)o1`: 6.59%; for `Cc1cccc(-n2c(-c3ccncc3)n[nH]c2=S)c1C`: 13.2%; for `Nc1nc(SCCC(F)=C(F)F)n[nH]1`: 2.3%.
Turning to `Cc1nc2ccc(NC(=O)Cc3cccc(F)c3)cc2s1`, the inhibition was 3.01%.
In the case of `O=C(CC(Nc1ccccc1)C(=O)O)c1ccccc1` (centres undefined), the inhibition amounted to 28.9%.
In the case of `Cc1cccc(OCC(=O)Nc2ccc3nc(C)sc3c2)c1` it was 75.1%.
The same measure for `O=C(CC(Nc1ccc(Cl)cc1)C(=O)O)c1ccccc1` (centres undefined): 58.9%; for `CC(=O)c1ccccc1OCc1ccc(S(=O)(=O)Cc2ccccc2)cc1`: 46%.
Take `O=C(NCc1ccccc1F)C1CCCN1C(=O)Nc1ccc(F)cc1` (centres undefined): the inhibition worked out at 5.39%.
With `CC1CN(C(=O)COc2ccc3ccccc3c2Br)CC(C)O1` (centres undefined), the inhibition was 3.67%.
Take `O=C(NCc1cccnc1)C(=O)N/N=C/c1ccccc1[N+](=O)[O-]`: the inhibition is 0.97%.
In the case of `CC(=O)[C@@]1(O)CCC2C3CC=C4C[C@@H](O)CC[C@]4(C)C3CC[C@@]21C` (some centres undefined) it was -5.65%; in that of `Clc1ccc(Cc2noc(-c3cccs3)n2)cc1`, 78.5%.
In the case of `Fc1ccc(CSc2nnc(-c3ccncc3)o2)cc1` it was 73.6%; in that of `c1csc(-c2nnc(COc3ncnc4sccc34)o2)c1`, 10.4%.
In the case of `CCSc1nnc(-c2cccs2)o1` it was 58.5%.
With `Cc1nnc(SCc2nnc(-c3cccs3)o2)s1`, the inhibition stood at 72.4%.
The same measure for `Cc1nnc(SCc2nnc(-c3cccs3)o2)n1C`: -12.8%.
In the case of `Clc1ccc(Cc2nnc(-c3ccccc3Br)o2)cc1` it was 69.1%; in that of `COc1cccc(C(=O)CSc2nnc(-c3cccs3)o2)c1`, 65%; in that of `CCOC(=O)c1cnc(SCc2ccc(C(C)(C)C)cc2)nc1N`, 14.9%.
In the case of `CCOC(=O)C(NC(=O)Nc1ncccn1)(Oc1ccccc1)C(F)(F)F` (centres undefined) it was -3.5%; in that of `COc1ccc(N2CCOCC2)c(NC(=O)c2ccc(Br)o2)c1`, 10%.
With `Cc1cc(C)n2[nH]c(=O)c(N=Nc3ccccc3)c2n1`, the inhibition was -9.77%.
Regarding `COc1cccc(N=Nc2c(=O)[nH]n3c(C)cc(C)nc23)c1`, the inhibition was 65.1%.
In the case of `Cc1cc(C(F)(F)F)n2[nH]c(=O)c(N=Nc3ccccc3)c2n1` it was -0.96%; in that of `Cc1cc(C)n2[nH]c(=O)c(N=Nc3ccc(S(N)(=O)=O)cc3)c2n1`, -1.74%; in that of `Cc1ccc(NC(=O)OCCNC(=O)OC(C)C)cc1`, 13.6%.
For `C/C(=C/C(=O)O)C(=O)Nc1cccc(C(F)(F)F)c1`, the inhibition is 37.8%.
The same measure for `CC(=O)Nc1ccc(/C=C/c2ccc3c([N+](=O)[O-])cccc3n2)cc1`: 10.1%.
For `COc1cc(/C=C/c2ccc3cccc([N+](=O)[O-])c3n2)ccc1OCC(=O)O`, the inhibition amounted to 31.6%.
For `CN1/C(=C\C(=O)COC(=O)c2ccc(O)cc2)C(C)(C)c2ccccc21`, the inhibition is 57.9%.
In the case of `CN1/C(=C\C(=O)COC(=O)CN2C(=O)C3CC=CCC3C2=O)C(C)(C)c2ccccc21` (centres undefined) it was 19.7%; in that of `CN1/C(=C\C(=O)COC(=O)c2ccco2)C(C)(C)c2ccccc21`, 64.9%; in that of `CN1/C(=C\C(=O)COc2ccc3c(c2)OCO3)C(C)(C)c2ccccc21`, 43%.
For `COC(=O)c1ccccc1NC(=O)COc1ccc2c(c1)OCO2`, the inhibition stood at 70.5%.
In the case of `O=C(N/N=C/c1c[nH]c2ccccc12)C1CC(=O)N(c2ccccc2)C1` (centres undefined) it was 12.1%; in that of `Cc1cc(C(=O)COC(=O)c2cccnc2Cl)c(C)n1C`, 7.66%.
In the case of `Cc1cc(C(=O)COc2ccc(F)cc2Br)c(C)n1C` it was 11.3%.
In the case of `CCN(CC)c1ccc2c(Cl)cc(=O)oc2c1` it was 11.8%.
Turning to `CCN(CC)c1ccc2c(C)c(Cl)c(=O)oc2c1`, the inhibition amounted to 2.25%.
The same measure for `Cc1cc(C)cc(OCC(=O)Nc2cccc(S(=O)(=O)NC3=NCCC3)c2)c1`: 5.82%; for `O=C(N/N=C/c1cc(Br)ccc1O)Nc1ccccc1`: 14.3%.
In the case of `COC(=O)N/N=C/c1cc(Br)ccc1O` it was 27.7%.
The same measure for `Oc1ccc(Br)cc1/C=N/NC(=S)NCCc1ccccc1`: 45.2%; for `O=C(N/N=C/c1cc(Br)ccc1O)c1ccncc1`: 63.8%; for `O=C(CNC(=O)c1ccccc1)N/N=C/c1cc(Br)ccc1O`: 38.3%.
`O=C(CNC(=O)c1ccccc1Br)N/N=C/c1cc(Br)ccc1O`: the inhibition came out at 17.8%.
In the case of `COc1cccc(-c2nc(CS(=O)(=O)CC(=O)NCCCN3CCN(C)CC3)c(C)o2)c1` it was -1.26%; in that of `C/C(=N\N=C1\NC(=O)C(CC(=O)Nc2ccc(C)c(Cl)c2)S1)C(C)(C)C` (centres undefined), 38.8%; in that of `CCCn1c2c(c(O)c(C(=O)Nc3ccc(OC)cc3)c1=O)CCCC2`, 11.5%.
In the case of `CC1(C(=O)NC(=S)N(CCC#N)Cc2cccnc2)CC1(Cl)Cl` (centres undefined) it was 12.4%; in that of `Cc1ccc(NC(=O)COC(=O)CC2CC3CCC2C3)cc1S(=O)(=O)N1CCOCC1` (centres undefined), 9.66%.
As for `COC(=O)CCN1CCN(S(=O)(=O)c2ccccc2Br)CC1`, the inhibition was -21.4%.
In the case of `Cc1cc(N/N=C/c2ccc(O)cc2O)nc(N2CCOCC2)n1` it was 6.6%; in that of `O=[N+]([O-])c1ccccc1/C=N/Nc1nc(N2CCCC2)nc(N2CCCC2)n1`, 18.8%.
In the case of `COc1ccc(/C=N/Nc2cc(C)nc(N3CCOCC3)n2)c(OC)c1` it was -23.5%; in that of `Cc1cc(N/N=C/c2ccc(O)cc2O)nc(-c2ccccc2O)n1`, 0.04%; in that of `Cc1cc(C)n(-c2ccccc2[N+](=O)[O-])n1`, 24.1%.
The same measure for `COc1ccc(OC)c(/C=N/Nc2cc(C)nc(N3CCOCC3)n2)c1`: 8.92%; for `COc1ccccc1/C=N/Nc1nc(C)cc(C)n1`: 20.8%.
As to `COc1ccccc1/C=N/Nc1cc(C)nc(N2CCOCC2)n1`, the inhibition stood at 8.69%.
The same measure for `O=C(CSc1ncccc1C(=O)O)NC1CCCCCCC1`: -1.94%; for `Cc1cc(C)c(C)c(S(=O)(=O)NC(C(=O)O)C(C)C)c1C` (centres undefined): -1.77%.
In the case of `Cc1cc(C)c(NC(=S)N2CCC(N(C)CC3CCCO3)CC2)c(C)c1` (centres undefined) it was -2.45%; in that of `O=C(C[n+]1cccc(Br)c1)c1ccc(-c2ccccc2)cc1`, 31.7%; in that of `CCCc1cc(C(=O)N2CCCC(N3CCN(c4ccccc4C)CC3)C2)n(C)n1` (centres undefined), 8.14%.
For `COc1ccccc1C(=O)NCCC(=O)Nc1ccc(S(=O)(=O)N2CCC(C)CC2)cc1`, the inhibition is 27.4%.
In the case of `Cc1ccc(NC(=O)CSc2nnc(-c3ccco3)o2)cc1` it was 27.5%; in that of `Cc1ccc(NC(=O)CSc2nnc(Cc3ccccc3)o2)c(C)c1`, 79.6%.
Take `CC(=O)Nc1ccc(C(=O)CSc2nnc(Cc3ccccc3)o2)cc1`: the inhibition turned out to be 38.2%.
With `Cc1ccc(NC(=O)CCSc2nnc(C)o2)cc1`, the inhibition was determined as 9.37%.
In the case of `CCNC(=O)CCSc1nnc(-c2ccco2)o1` it was -8.15%; in that of `Cc1cccc(C)c1NC(=O)CSc1nnc(Cc2ccccc2)o1`, -8.32%; in that of `O=C(CN1CCN(CCN2C(=O)c3cccc4cccc(c34)C2=O)CC1)c1ccc(F)cc1`, 79.3%.
In the case of `Cc1ccc(NC(=O)C2=NNC(=O)CC2)cc1S(=O)(=O)Nc1ccc(SC(F)F)cc1`, the inhibition turned out to be 6.44%.
In the case of `CC1CN(S(=O)(=O)c2cccc(C(=O)OCC(=O)N3CCCCCC3)c2)CC(C)O1` (centres undefined) it was -8.29%; in that of `COc1ccc2c(c1OC)C(=O)N(c1cccc(C)c1)C2`, -2.97%.
In the case of `O=C(O)Cn1c(SCCOc2ccc(Cl)cc2)nc2ccccc21` it was 1.68%; in that of `COc1cc(C)c(Cl)cc1S(=O)(=O)NCc1ccccn1`, -0.9%; in that of `O=c1c2[nH]c3ccc(Br)cc3c2ncn1Cc1ccncc1`, -8.92%.
In the case of `CCOC(=O)c1c(NC(=O)C2Cc3ccccc3C(=O)O2)sc2c1CCCC2` (centres undefined) it was -2.64%.
For the compound `Cc1ccc(OCC(O)CN2CCN(c3ccccn3)CC2)c(C)c1` (centres undefined), the inhibition was determined as 41.5%.
The same measure for `Cc1ccc(NC(=O)C2CCCN2C(=O)Oc2ccccc2)c(C)c1` (centres undefined): -3.45%.
As for `O=C(Nc1nccs1)c1ccc(-c2ccc(F)c(Cl)c2)o1`, the inhibition amounted to 29.7%.
On to `O=C(NCc1ccccn1)Nc1ccc(F)c(Cl)c1`, for which the inhibition is -1.66%.
The same measure for `Cc1c(C(=O)NCc2ccccn2)oc2c(Cl)cccc12`: 15.1%; for `Clc1cccc(-c2ccc(CNCCCN3CCOCC3)o2)c1`: -19.7%.
The same measure for `COc1ccc(-c2ccc(CNCc3ccccn3)o2)cc1Cl`: 78.7%; for `Cc1c(Cl)cccc1NC(=O)NCc1ccccn1`: -10.1%; for `O=C(NCc1ccccn1)c1cc(-c2ccc(Cl)cc2)oc1C(F)(F)F`: 10.7%.
`Clc1ccc(-c2ccc(CNCC3CCCO3)o2)cc1` (centres undefined): the inhibition was found to be 72.6%.
In the case of `O=C1NCCN/C1=C\C(=O)c1cccc(Br)c1` it was -1.75%; in that of `CC1=C(C(=O)OC(C)C)C(c2coc3ccccc3c2=O)C2=C(CCCC2=O)N1` (centres undefined), 21.4%; in that of `CCOc1ccccc1OCC(=O)OCc1csc(CC(=O)Nc2ccccc2C)n1`, 37.2%.
In the case of `COc1ccc(NC(=O)CSc2nc3ccsc3c(=O)n2CCCCCC(=O)O)cc1` it was -12.1%; in that of `O=C(c1ccc2c(c1)OCO2)N1CCC2(CC1)Oc1ccc(F)cc1C(=O)C21CC(c2ccccc2)=NO1` (centres undefined), 42.7%.
Turning to `COc1cc(C(C)=O)ccc1OCC(=O)NCC1(N2CCCCC2)CCCCC1`, the inhibition was determined as 23.8%.
In the case of `O=C(CCc1c[nH]c2ccccc12)N[C@@H](Cc1c[nH]c2ccc(O)cc12)C(=O)O` it was -12.9%.

(Values after PubChem BioAssay AID488890 (Southern Research Specialized Biocontainment Screening …, 2010).)
